# Results from paper PMC7862700, “An all-to-all approach to the identification of sequence-specific readers for epigenetic DNA modifications on cytosine”.
# What was measured:
# Assay in all cases: DAPPL (digital affinity profiling via proximity ligation, sequencing); 10 mM Tris-HCl pH 7.5, 50 mM NaCl, 1 mM DTT, 4% glycerol, room temperature, 30 min; GST-TFs on glutathione beads, 16-mer random dsDNA library, 0.1% formaldehyde crosslink after washing; high values mean tight binding
# FEV = molecular target: T1, FEV (Homo sapiens, UniProt Q99581 1-238); details: protein: recombinant; tags: N-terminal GST; dsDNA, one strand shown
# T1 sequence: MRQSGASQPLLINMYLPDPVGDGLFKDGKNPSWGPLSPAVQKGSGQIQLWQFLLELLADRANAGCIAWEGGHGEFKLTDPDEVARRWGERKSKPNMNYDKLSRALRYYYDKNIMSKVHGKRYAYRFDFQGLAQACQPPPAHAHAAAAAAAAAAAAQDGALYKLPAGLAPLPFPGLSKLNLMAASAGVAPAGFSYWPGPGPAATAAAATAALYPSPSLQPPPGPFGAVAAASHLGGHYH
# Procedure, shortened: (§1)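 Beads coated with glutathione captured GST-fused human transcription factors that had been expressed in yeast, and the factors were then given DNA barcodes and pooled with a tag-only sample. The pools were incubated with 200 nmole of a random double-stranded 16-mer DNA library in Tris/NaCl/DTT/glycerol buffer for 30 min at room temperature, washed, crosslinked with 0.1% formaldehyde and proximity-ligated with BsaI/T4 ligase at 37 °C for 1 h. PCR amplification and Illumina NextSeq500 sequencing came last. Binding signal is each hexamer's read frequency for a factor divided by its frequency for the tag-only sample.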
# ETV5 = ETV5 (Homo sapiens, UniProt P41161 1-510); details: protein: recombinant; tags: N-terminal GST; dsDNA, one strand shown
# Sequence of ETV5 (P41161 whole entry): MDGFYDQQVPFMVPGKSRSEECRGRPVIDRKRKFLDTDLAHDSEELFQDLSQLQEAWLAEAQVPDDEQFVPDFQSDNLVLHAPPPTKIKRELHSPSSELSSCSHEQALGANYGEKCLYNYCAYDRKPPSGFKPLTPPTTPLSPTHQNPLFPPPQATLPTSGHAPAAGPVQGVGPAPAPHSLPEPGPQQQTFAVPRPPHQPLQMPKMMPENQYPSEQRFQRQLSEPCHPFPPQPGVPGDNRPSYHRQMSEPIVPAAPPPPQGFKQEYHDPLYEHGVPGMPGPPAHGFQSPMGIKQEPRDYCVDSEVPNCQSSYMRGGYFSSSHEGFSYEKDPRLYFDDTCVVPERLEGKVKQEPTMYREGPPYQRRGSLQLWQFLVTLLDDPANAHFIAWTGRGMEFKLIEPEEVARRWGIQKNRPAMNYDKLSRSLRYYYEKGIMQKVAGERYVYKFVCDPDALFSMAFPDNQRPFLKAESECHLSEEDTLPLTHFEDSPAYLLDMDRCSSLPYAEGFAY
# Procedure, shortened: as §1
# HSF1 = HSF1 (Homo sapiens, UniProt Q00613 1-529); details: protein: recombinant; tags: N-terminal GST; chain copies: 3; dsDNA, one strand shown
# Sequence of HSF1 (Q00613 whole entry): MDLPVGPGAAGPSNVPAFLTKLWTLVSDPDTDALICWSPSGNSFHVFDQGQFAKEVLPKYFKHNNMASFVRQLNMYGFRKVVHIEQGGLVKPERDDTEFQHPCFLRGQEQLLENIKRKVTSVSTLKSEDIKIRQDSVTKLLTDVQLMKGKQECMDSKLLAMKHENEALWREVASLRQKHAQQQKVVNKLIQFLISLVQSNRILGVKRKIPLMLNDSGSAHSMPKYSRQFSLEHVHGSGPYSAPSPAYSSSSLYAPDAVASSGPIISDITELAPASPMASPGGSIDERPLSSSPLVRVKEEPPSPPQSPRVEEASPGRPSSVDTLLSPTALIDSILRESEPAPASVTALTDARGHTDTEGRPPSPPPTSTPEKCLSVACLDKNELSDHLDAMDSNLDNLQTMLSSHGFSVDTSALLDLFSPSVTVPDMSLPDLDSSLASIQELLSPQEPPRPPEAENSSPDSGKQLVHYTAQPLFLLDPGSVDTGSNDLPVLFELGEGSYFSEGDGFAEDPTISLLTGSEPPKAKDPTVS
# Procedure, shortened: as §1
# SPIC = molecular target: T2, SPIC (Homo sapiens, UniProt Q8N5J4 1-248); details: protein: recombinant; tags: N-terminal GST; dsDNA, one strand shown
# T2 sequence: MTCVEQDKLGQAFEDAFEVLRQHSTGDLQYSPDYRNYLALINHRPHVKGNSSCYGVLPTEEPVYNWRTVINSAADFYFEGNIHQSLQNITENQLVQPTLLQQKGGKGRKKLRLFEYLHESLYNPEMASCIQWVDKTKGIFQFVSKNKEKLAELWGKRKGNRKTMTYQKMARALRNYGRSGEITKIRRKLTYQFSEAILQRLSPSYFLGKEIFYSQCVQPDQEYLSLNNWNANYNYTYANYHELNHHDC
# Procedure, shortened: as §1
# ELF4 = ELF4 (Homo sapiens, UniProt Q99607 1-663); details: protein: recombinant; tags: N-terminal GST; dsDNA, one strand shown
# Sequence of ELF4 (Q99607 whole entry): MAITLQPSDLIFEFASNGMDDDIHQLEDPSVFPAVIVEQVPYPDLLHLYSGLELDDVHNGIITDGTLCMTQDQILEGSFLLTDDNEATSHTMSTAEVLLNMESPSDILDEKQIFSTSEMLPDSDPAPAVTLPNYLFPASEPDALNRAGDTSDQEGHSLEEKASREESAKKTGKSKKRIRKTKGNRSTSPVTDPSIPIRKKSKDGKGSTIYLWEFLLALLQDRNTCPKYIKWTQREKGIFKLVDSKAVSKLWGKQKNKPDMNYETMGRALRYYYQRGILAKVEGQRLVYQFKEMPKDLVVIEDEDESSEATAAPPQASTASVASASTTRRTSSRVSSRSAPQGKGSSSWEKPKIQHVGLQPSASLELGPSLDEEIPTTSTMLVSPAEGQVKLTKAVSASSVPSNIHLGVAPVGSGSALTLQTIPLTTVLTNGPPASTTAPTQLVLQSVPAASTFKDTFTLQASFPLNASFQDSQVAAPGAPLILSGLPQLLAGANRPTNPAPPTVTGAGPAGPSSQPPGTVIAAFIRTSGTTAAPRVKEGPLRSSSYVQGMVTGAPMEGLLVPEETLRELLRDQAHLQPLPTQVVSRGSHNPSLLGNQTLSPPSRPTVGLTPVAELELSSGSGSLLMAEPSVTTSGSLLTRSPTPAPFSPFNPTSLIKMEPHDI
# Procedure, shortened: as §1
# ELK4 = molecular target: T3, ELK4 (Homo sapiens, UniProt P28324-2 1-405); details: protein: recombinant; tags: N-terminal GST; dsDNA, one strand shown
# T3 sequence: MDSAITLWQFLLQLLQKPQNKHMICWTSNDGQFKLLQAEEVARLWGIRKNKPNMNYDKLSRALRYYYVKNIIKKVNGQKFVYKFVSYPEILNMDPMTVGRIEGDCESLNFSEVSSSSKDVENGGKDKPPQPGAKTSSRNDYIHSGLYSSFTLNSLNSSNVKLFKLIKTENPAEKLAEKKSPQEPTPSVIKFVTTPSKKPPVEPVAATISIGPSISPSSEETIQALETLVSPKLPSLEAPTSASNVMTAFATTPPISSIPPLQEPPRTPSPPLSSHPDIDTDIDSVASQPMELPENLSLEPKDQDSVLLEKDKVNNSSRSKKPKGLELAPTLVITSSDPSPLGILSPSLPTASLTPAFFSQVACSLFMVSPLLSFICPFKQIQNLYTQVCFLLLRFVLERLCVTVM
# Procedure, shortened: as §1
# ETV2 = molecular target: T4, ETV2 (Homo sapiens, UniProt O00321 1-342); details: protein: recombinant; tags: N-terminal GST; dsDNA, one strand shown
# T4 sequence: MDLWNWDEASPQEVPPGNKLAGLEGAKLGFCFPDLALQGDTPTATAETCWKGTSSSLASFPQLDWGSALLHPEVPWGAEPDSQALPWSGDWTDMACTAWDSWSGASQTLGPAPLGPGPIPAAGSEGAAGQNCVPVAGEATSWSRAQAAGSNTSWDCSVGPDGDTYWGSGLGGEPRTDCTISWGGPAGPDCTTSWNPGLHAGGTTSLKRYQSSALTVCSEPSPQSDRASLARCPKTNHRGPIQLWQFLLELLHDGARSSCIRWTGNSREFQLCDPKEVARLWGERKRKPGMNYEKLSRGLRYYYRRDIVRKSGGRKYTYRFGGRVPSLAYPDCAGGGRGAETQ
# Procedure, shortened: as §1
# ELF3 = molecular target: T5, ELF3 (Homo sapiens, UniProt P78545 1-371); details: protein: recombinant; tags: N-terminal GST; dsDNA, one strand shown
# T5 sequence: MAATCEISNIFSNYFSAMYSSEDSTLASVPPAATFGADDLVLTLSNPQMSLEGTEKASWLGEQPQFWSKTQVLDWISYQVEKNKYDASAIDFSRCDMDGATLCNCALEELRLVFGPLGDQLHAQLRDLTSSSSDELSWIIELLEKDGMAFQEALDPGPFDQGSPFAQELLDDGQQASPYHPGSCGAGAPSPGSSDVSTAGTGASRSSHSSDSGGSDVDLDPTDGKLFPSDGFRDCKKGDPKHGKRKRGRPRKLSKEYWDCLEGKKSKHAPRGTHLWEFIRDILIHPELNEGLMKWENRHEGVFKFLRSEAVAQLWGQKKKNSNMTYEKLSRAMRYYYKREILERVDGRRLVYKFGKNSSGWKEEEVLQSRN
# Procedure, shortened: as §1
# CRX = CRX (Homo sapiens, UniProt O43186 1-299); details: protein: recombinant; tags: N-terminal GST; dsDNA, one strand shown
# Sequence of CRX (O43186 whole entry): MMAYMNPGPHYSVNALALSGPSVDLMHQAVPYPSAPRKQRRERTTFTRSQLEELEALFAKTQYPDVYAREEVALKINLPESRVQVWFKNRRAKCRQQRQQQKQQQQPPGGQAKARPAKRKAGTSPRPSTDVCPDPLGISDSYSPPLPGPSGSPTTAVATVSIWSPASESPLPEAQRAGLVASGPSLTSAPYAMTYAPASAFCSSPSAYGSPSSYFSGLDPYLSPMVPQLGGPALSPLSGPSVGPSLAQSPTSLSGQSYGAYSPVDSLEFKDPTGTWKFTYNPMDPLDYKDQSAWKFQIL
# Procedure, shortened: as §1
# ETV1 = ETV1 (Homo sapiens, UniProt P50549 1-477); details: protein: recombinant; tags: N-terminal GST; dsDNA, one strand shown
# Sequence of ETV1 (P50549 whole entry): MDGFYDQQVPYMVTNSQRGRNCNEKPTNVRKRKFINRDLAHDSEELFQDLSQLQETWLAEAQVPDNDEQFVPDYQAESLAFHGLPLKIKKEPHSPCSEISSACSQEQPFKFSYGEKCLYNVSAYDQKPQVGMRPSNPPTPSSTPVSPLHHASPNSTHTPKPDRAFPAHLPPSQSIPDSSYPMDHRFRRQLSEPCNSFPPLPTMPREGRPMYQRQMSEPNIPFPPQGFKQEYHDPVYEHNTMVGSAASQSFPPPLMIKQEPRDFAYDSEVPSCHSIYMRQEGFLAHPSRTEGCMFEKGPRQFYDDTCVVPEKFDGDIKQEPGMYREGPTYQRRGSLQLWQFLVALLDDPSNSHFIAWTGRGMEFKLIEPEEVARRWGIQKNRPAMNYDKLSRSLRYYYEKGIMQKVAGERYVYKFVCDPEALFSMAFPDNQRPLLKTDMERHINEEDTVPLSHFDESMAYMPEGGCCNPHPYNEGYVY
# Procedure, shortened: as §1
# ERF = molecular target: T6, ERF (Homo sapiens, UniProt P50548 1-548); details: protein: recombinant; tags: N-terminal GST; dsDNA, one strand shown
# T6 sequence: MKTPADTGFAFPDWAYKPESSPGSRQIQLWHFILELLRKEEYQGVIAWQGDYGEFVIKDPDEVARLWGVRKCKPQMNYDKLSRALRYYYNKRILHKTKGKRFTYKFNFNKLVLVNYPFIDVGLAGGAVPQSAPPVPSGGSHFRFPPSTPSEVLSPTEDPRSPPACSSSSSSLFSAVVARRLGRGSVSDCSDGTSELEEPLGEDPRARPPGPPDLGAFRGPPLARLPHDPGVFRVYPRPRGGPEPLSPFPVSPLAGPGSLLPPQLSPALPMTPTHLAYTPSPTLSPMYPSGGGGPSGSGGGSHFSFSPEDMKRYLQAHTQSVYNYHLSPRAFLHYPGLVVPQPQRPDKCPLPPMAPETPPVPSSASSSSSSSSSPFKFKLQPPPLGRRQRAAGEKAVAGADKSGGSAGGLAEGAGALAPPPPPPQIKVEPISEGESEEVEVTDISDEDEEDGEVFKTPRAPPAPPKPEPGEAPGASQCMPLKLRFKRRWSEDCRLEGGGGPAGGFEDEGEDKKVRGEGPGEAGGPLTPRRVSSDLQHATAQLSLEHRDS
# Procedure, shortened: as §1
# ETV3L = molecular target: T7, ETV3L (Homo sapiens, UniProt Q6ZN32 1-361); details: protein: recombinant; tags: N-terminal GST; dsDNA, one strand shown
# T7 sequence: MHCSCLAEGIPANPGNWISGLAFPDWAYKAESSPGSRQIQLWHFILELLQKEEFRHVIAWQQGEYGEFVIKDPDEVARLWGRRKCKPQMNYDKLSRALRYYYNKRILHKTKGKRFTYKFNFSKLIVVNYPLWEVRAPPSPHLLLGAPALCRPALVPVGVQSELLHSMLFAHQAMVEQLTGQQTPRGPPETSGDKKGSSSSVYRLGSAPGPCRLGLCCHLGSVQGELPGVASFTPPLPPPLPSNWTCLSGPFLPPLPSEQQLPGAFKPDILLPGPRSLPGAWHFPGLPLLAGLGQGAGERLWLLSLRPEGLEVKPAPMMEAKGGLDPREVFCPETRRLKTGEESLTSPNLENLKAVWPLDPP
# Procedure, shortened: as §1
# ETS2 = molecular target: T8, ETS2 (Homo sapiens, UniProt P15036 1-469); details: protein: recombinant; tags: N-terminal GST; dsDNA, one strand shown
# T8 sequence: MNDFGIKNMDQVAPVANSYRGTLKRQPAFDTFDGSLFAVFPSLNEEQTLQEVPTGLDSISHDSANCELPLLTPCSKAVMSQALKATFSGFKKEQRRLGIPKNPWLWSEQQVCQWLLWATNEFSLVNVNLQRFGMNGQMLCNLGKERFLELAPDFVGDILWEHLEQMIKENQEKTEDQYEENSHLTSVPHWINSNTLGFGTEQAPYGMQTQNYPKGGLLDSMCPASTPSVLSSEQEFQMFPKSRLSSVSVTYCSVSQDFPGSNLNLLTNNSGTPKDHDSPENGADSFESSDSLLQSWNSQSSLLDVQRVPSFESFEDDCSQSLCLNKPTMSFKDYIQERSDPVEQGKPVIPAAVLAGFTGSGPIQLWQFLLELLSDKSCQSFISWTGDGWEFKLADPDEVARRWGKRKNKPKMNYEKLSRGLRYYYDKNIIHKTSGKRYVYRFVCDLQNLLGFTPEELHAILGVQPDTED
# Procedure, shortened: as §1
# SPDEF = molecular target: T9, SPDEF (Homo sapiens, UniProt O95238 1-335); details: protein: recombinant; tags: N-terminal GST; dsDNA, one strand shown
# T9 sequence: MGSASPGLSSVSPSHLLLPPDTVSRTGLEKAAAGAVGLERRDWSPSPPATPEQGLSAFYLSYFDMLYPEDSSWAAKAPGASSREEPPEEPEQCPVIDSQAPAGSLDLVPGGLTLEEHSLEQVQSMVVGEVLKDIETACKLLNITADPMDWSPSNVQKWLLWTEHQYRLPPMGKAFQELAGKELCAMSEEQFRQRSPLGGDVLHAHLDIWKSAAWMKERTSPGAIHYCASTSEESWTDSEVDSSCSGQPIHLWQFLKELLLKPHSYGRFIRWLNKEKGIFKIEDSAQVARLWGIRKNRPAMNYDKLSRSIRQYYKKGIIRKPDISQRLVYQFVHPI
# Procedure, shortened: as §1
# ETV7 = molecular target: T10, ETV7 (Homo sapiens, UniProt Q9Y603 1-341); details: protein: recombinant; tags: N-terminal GST; dsDNA, one strand shown
# T10 sequence: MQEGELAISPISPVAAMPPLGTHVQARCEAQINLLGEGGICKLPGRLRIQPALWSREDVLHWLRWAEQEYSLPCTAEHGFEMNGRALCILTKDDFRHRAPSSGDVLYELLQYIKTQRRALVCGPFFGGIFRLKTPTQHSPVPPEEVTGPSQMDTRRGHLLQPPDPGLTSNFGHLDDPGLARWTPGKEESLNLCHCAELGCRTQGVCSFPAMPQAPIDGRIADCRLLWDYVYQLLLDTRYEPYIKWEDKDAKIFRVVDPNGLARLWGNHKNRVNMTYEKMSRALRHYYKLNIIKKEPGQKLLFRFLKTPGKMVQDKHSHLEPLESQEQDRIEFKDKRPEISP
# Procedure, shortened: as §1
# ELF5 = molecular target: T11, ELF5 (Homo sapiens, UniProt Q9UKW6-2 1-255); details: protein: recombinant; tags: N-terminal GST; dsDNA, one strand shown
# T11 sequence: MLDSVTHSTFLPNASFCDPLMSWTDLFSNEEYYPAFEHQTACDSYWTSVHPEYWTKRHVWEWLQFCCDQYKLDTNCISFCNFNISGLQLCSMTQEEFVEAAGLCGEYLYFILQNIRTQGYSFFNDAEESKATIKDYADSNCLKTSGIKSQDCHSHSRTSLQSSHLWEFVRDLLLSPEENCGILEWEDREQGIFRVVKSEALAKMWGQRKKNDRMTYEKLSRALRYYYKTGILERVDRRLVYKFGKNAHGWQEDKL
# Procedure, shortened: as §1
# ETV3 = molecular target: T12, ETV3 (Homo sapiens, UniProt P41162-2 1-143); details: protein: recombinant; tags: N-terminal GST; dsDNA, one strand shown
# T12 sequence: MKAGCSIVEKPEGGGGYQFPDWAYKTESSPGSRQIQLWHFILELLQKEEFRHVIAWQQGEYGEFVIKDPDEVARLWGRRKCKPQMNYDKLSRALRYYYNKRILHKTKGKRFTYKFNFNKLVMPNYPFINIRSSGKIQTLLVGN
# Procedure, shortened: as §1
# ETV6 = ETV6 (Homo sapiens, UniProt P41212 1-452); details: protein: recombinant; tags: N-terminal GST; dsDNA, one strand shown
# Sequence of ETV6 (P41212 whole entry): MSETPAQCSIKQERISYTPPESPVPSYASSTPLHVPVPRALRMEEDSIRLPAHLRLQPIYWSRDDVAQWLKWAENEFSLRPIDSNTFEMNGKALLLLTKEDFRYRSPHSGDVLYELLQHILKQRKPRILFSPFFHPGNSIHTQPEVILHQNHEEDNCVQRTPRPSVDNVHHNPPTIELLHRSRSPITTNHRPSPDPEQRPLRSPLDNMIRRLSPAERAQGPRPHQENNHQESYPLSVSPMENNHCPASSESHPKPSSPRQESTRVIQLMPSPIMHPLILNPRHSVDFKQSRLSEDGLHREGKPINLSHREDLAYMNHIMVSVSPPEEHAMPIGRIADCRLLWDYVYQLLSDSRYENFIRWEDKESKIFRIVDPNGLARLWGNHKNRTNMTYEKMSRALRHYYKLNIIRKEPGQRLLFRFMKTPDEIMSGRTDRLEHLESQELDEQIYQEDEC
# Procedure, shortened: as §1
sequence,measurement,setting,value
TCTCTA,binding signal,FEV,"1.32 fold enrichment (6-mer frequency, TF over GST control)"
same,binding signal,ETV5,"1.21 fold enrichment (6-mer frequency, TF over GST control)"
same,binding signal,HSF1,"1.74 fold enrichment (6-mer frequency, TF over GST control)"
same,binding signal,SPIC,"1.38 fold enrichment (6-mer frequency, TF over GST control)"
same,binding signal,ELF4,"1.25 fold enrichment (6-mer frequency, TF over GST control)"
same,binding signal,ELK4,"1.22 fold enrichment (6-mer frequency, TF over GST control)"
same,binding signal,ETV2,"1.24 fold enrichment (6-mer frequency, TF over GST control)"
same,binding signal,ELF3,"1.28 fold enrichment (6-mer frequency, TF over GST control)"
same,binding signal,CRX,"1.56 fold enrichment (6-mer frequency, TF over GST control)"
same,binding signal,ETV1,"1.2 fold enrichment (6-mer frequency, TF over GST control)"
same,binding signal,ERF,"1.24 fold enrichment (6-mer frequency, TF over GST control)"
same,binding signal,ETV3L,"1.29 fold enrichment (6-mer frequency, TF over GST control)"
same,binding signal,ETS2,"1.22 fold enrichment (6-mer frequency, TF over GST control)"
same,binding signal,SPDEF,"1.24 fold enrichment (6-mer frequency, TF over GST control)"
same,binding signal,ETV7,"1.34 fold enrichment (6-mer frequency, TF over GST control)"
same,binding signal,ELF5,"1.21 fold enrichment (6-mer frequency, TF over GST control)"
same,binding signal,ETV3,"1.3 fold enrichment (6-mer frequency, TF over GST control)"
same,binding signal,ETV6,"1.21 fold enrichment (6-mer frequency, TF over GST control)"
